BAZ2B block = blocks human BAZ2B; AlphaScreen BAZ2B-H3K14Ac peptide displacement; Q9UIF8; Potency, µM (series often up to 114 µM), inactives show at the top dose activity change, negative = inhibition, actives largely listed as inhibitors; actives 4.4% (n = 360,000); also: % is scaled to controls: 0 for no effect and ±100 for the full control effect; nearly all actives have a fitted effect of over 60% in size
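AlphaScreen displacement of biotin-H3(5-23)K14Ac peptide (50 nM final) from BAZ2B (50 nM final) in PBS pH 7.4, 0.01% Tween-20; complex preformed 30 min RT, then compounds (top 110 uM) 30 min RT, beads 20 min dark.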
HP1b binding inh = blocks HP1-beta chromodomain binding to methylated histone tails; P83916; AlphaScreen HP1-beta / biotin-H3K9me3 peptide binding; Potency, µM (doses to about 114 µM), for the others: at the highest dose activity change, negative = inhibition, most hits filed as inhibitors; actives 0.56% (n = 390,000); also: nearly all actives have a fitted effect of over 70% in size
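Compound inhibition of the preformed complex between 50 nM HP1-beta and 50 nM biotinylated H3K9me3 peptide was read by AlphaScreen. Buffer was PBS pH 7.4 with 0.01% Tween-20. Incubations ran 30 min at room temperature, with 10 ug/mL donor/acceptor beads.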
G9a inh = inhibitors of human histone lysine methyltransferase G9a. Q96KQ7. G9a H3K9 monomethylation, AlphaScreen, 2 h. Potency, µM (series often up to 102 µM), for inactives: at the highest dose activity, negative = inhibition, most hits filed as inhibitors. actives 8.8% (n = 350,000). AID 504332; also: % is scaled to controls: 0 for no effect and ±100 for the full control effect; nearly all actives have a fitted effect of over 75% in size
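G9a (20 nM) was preincubated 15 min with compound, then reacted 2 h at room temperature with 500 nM biotin-H3K9 peptide and 20 µM SAM. Monomethyl-H3K9 detected by AlphaScreen using anti-H3K9me1 antibody.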
GLS inh = inhibitors of human glutaminase (GLS). AID 624170. actives 0.21% (n = 410,000). GLS enzymatic activity, qHTS titration. Potency, µM (titrated, usually from 45.5 µM), without a hit: at the highest dose activity change, negative = inhibition, most hits filed as inhibitors; also: % is scaled to controls: 0 for no effect and ±100 for the full control effect
Target sequence (O94925 whole entry, looked up): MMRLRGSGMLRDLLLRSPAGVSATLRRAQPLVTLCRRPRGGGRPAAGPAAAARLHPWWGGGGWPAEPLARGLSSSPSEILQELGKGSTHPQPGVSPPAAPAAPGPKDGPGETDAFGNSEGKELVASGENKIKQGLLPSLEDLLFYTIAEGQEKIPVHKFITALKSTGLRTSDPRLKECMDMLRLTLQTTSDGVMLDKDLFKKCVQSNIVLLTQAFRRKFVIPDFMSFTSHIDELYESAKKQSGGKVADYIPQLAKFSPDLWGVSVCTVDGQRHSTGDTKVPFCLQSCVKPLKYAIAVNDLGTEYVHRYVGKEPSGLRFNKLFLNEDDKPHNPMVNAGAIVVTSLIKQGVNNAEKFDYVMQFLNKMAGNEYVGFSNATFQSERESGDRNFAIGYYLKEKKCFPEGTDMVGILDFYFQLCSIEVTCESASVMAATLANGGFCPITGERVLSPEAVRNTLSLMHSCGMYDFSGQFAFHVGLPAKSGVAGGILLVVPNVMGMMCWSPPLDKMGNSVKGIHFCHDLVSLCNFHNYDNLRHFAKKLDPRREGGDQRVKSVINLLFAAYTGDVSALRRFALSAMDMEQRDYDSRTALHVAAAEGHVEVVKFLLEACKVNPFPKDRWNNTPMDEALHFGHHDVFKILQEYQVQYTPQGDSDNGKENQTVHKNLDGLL
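hKGA in 45 mM KH2PO4 pH 8.2, 0.02% Tween-20 with pin-transferred compounds; 1 mM L-glutamine (stock) plus glutamate oxidase/HRP/Amplex Red coupling added. Fluorescence read initially and after 30 min at RT.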
JMJD2A Tudor = inhibitors of human JMJD2A Tudor domain; AlphaScreen JMJD2A-Tudor / H3K4me3 peptide binding; Potency, µM (doses to about 114 µM), for the others: at the top dose activity change, negative = inhibition, hits mostly inhibitors; actives 4.4% (n = 390,000); AID 504339; also: % is scaled to controls: 0 for no effect and ±100 for the full control effect; nearly all actives have a fitted effect of over 50% in size
The depositor's hits bear a star; ? = inconclusive; . = no result given; ! = a repeat was not active; [ ] = remark or other dose. Compounds with a hit are over-represented: about 10% of the library has one in this group of screens. Calls follow the shape of the dose curve; as a rule, active = well fitted curve in the direction sought with a large enough effect; inconclusive = small, poorly fitted or top-dose-only effect, or another doubt; inactive = no such curve, though single readings can be large; an effect the other way counts as inactive or inconclusive. Potency is read from the fitted curve at half-maximal effect.

SMILES	BAZ2B block	HP1b binding inh	G9a inh	GLS inh	JMJD2A Tudor
O=S(=O)(O)c1c(NS(=O)(=O)c2ccccc2)ccc2ccccc12	.	15.9%	.	.	89.1µM*
CCOC(=O)c1c(C)[nH]c(=S)c(C#N)c1-c1ccc(OC)cc1	-5.7%	25.9%	?	?	-25.0%
CCn1c2ccc(C)cc2c2nnc(NN)nc21	?	20.8%	50.1µM*	?	?
CCOC(=O)c1cnc(SCC(=O)N2CCN(c3ccccc3)CC2)nc1N	-17.8%	-1.3%	35.5µM*	10.0%	-17.2%
CN(C)CCC(=O)c1ccc2c(c1)OCO2	-29.7%	4.2%	1.78µM*	7.8%	?
COc1ccccc1NCC(=O)c1ccc(C)c(C)c1	?	-2.6%	-8.1%[0.501 µM]	3.7%	?
CC1CC(C)CN(CCCNC(=O)c2ccc(CS(=O)(=O)Cc3cccc(Cl)c3)o2)C1 (stereo not given)	0.7%	11.3%[57 µM]	23.5%	-8.6%	-5.9%
COc1ccc(C2(C(=O)N3CCOCC3)CCCC2)cc1	7.4%	14.7%	-3.0%[0.501 µM]	-0.1%	-6.9%
CCOc1ccc2c(c1)NC(c1ccc(OCC)c(OCC)c1)=NC(c1ccc(F)cc1)=N2	?	?	11.2µM*	2.0%	25.1µM*
Cc1nc(NC(=O)c2ccccc2)sc1-c1csc(NCc2ccco2)n1	?	-4.9%	?	22.9%	?
Cc1ccc(OCCn2c(=S)[nH]c3c(N)ncnc32)cc1	-26.3%	?	3.55µM*	?	5.01µM*
O=C(CCn1c(=O)[nH]c2ccsc2c1=O)N1CC(=O)N(CCc2ccccc2)C(=O)C1	4.0%	24.4%	14.5%[2.33 µM]	-8.3%	-3.0%
CCOc1ccc(NC(=O)CCNS(=O)(=O)c2cccs2)cc1	4.3%	38.9%	6.5%[59 µM]	-3.5%	2.7%
O=C1C(C2=C(O)c3ccccc3C2=O)=Nc2ccccc21	39.8µM*	?	.	-9.7%	31.6µM*
Cc1nc(N)sc1-c1csc(Nc2ccccc2)n1	50.1µM*	-38.4%	?	19.3%	?
Cc1ccc(CN(Cc2ccco2)C(=S)NCC(=O)O)cc1	-5.5%	14.3%	31.6µM*	5.5%	-12.9%
O=C(Cc1c(F)cccc1Cl)OCC(=O)N1CCN(c2ccccc2)CC1	.	21.7%	.	15.6%	-16.8%
O=C(O)[C@H](Cc1ccccc1)NC(=O)N1CCOCC1	-6.2%	20.1%	50.1µM*	5.9%	0.3%
O=C(NCc1ccccn1)c1cccc(S(=O)(=O)Nc2ccc(F)cc2)c1	12.8%	13.5%	-3.0%	6.8%	-21.6%
N#C/C(=N\Nc1ccc(S(=O)(=O)N2CCOCC2)cc1)C(N)=S	?	?	0.562µM*	?	?
COc1ccccc1NC(=O)CC1C(=O)NCCN1C(=O)Nc1ccc(Cl)c(Cl)c1 (stereo not given)	-2.9%	12.9%	8.0%[12.7 µM]	-7.6%	-21.4%
O=C(O)c1cccc(N/N=C/C2=C(Cl)c3cc(Cl)ccc3SC2)c1	50.1µM*	-4.9%	50.1µM*	13.5%	56.2µM*
COc1ccc(C(C)=O)cc1COC(=O)CCC(=O)N(CC(C)C)c1c(N)n(CC(C)C)c(=O)[nH]c1=O	16.8%	11.5%	-2.6%[12.7 µM]	8.0%	-9.0%
O=C(NCCCc1ccccc1)c1ccc(F)cc1	9.6%	67.0%	-3.0%	1.0%	2.1%
COc1cccc(/C=N/NC(=O)CCCc2ccc(OC)c(C)c2)c1	4.0%	40.3%	5.0%	1.1%	-3.4%
SMILES	BAZ2B block	HP1b binding inh	G9a inh	GLS inh	JMJD2A Tudor
CC(=O)Nc1sc2c(c1C#N)CCC2	-11.4%	33.3%	-26.2%	3.5%	-4.8%
COC(=O)c1sccc1NC(=S)N1C(C)CCCC1C (stereo not given)	8.4%	40.8%	10µM*	13.7%	-7.7%
Cc1[nH]c(=S)c(C#N)c(-c2ccco2)c1C(=O)N(C)C	-35.7%	-24.7%	3.55µM*	-12.4%	3.98µM*
COCCn1c(=S)[nH]c2cc(C(=O)NCCCN3CCOCC3)ccc2c1=O	?	69.1%	.	3.2%	25.1µM*
O=C(COc1ccccc1Cl)Nc1nnc(S(=O)(=O)N2CCCCCC2)s1	-3.4%	47.1%	56.2µM*!	9.5%	-15.6%
CCOc1ccc(NC(=O)CN(C)C(=O)c2cc(C)oc2C)cc1OCC	-2.9%	22.3%	-30.6%	-10.8%	-12.4%
O=C(COC(=O)c1ccc(Cl)cc1O)NC(=O)C1CCCCC1	-15.3%	21.1%	50.1µM*	1.2%	6.4%
Cc1ccn2c(Nc3c(C)cccc3C)c(-c3ccc(Cl)s3)nc2c1	5.62µM*	?	7.08µM*	0.2%	?
CC(=O)N1CCc2c(sc(NC(=O)C3CCCCC3)c2C(N)=O)C1	5.3%	41.4%	?	1.7%	-9.0%
Cc1cc(C(=O)CSc2cccc[n+]2[O-])c(C)n1-c1ccc(Br)cc1	50.1µM*	.	35.5µM*	.	.
Cc1cccc(OCC(=O)Nc2ccc3oc(=O)ccc3c2)c1C	-11.5%	30.2%	50.1µM*	-15.8%	-1.4%
CN(C)C(=O)c1ccc(-c2cncnc2N(C)Cc2ccco2)cc1	.	.	10.4%[0.501 µM]	.	.
CCC(C)NCCOCCOc1ccc(Cl)c(C)c1C (stereo not given)	-25.3%	?	?	12.4%	3.55µM*
Cc1ccc(C2=CC(c3ccccc3)n3ncnc3N2)cc1 (stereo not given)	.	55.1%	.	-7.0%	-7.6%
O=C(Nc1ccc2oc(-c3ccncc3)nc2c1)c1ccco1	?	68.1%	39.8µM*	-21.8%	-29.7%
CC(=O)c1cccc(-c2csc(N3CCC(C(N)=O)CC3)n2)c1	50.1µM*	45.3%	?	2.8%	-19.3%
O=C(Cc1cccc2ccccc12)NC(=S)Nc1cccc(C(=O)O)c1	?	-15.7%	15.8µM*	6.8%	-23.4%
Cc1ccc(C(=O)NC(c2ccco2)c2cc(Cl)c3cccnc3c2O)cc1 (stereo not given)	.	.	.	.	-9.9%
CCOC(=O)[C@]12CCC=C1N(Cc1ccccc1)C(=O)[C@H](CC(=O)NCCc1ccccc1OC)C2	.	.	.	11.0%	.
CCCn1c(SCC(=O)Nc2ccc3c(c2)OCO3)nc2c1c(=O)n(C)c(=O)n2C	7.0%	11.8%	0.3%	-4.5%	-11.2%
CCOc1cc(C(=O)OCc2ccc(OC)cc2)ccc1OCC(=O)N1CCOCC1	-7.0%	28.4%	-2.8%[12.7 µM]	-4.0%	-16.6%
C/C(=N\NC(=O)c1ccncc1)c1cc2ccccc2o1	-35.0%	5.4%	6.5%	5.3%	-4.9%

Screening data from PubChem.
